# The list is not random: actives were taken first. Their share in the collection is about 3.4%.
# p53ts 32C kill – qHTS Screen for Compounds that Selectively Target Cancer Cells with p53 Mutations: Cytotoxicity of p53ts Cells at the Permissive Temperature; H1299-p53A138V at 32C, ATP luminescence viability, 24 h; Potency, µM (highest dose often 46.1 µM), most hits filed as cytotoxic; actives 0.93% (n = 130,000); AID 924, 2007; note: nearly all actives have a fitted effect of over 55% in size
#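 ATP-content luminescence (ATPlite) read-out after 24 h compound exposure at 32C in H1299-p53A138V cells (600/well). Tested up to 46 uM. Normalized to DMSO (0%) and 100 uM tamoxifen (100% killing); Hill-fit AC50.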
# Peg3 imprint – qHTS Assay for Compounds that Induce Erasure of Genomic Imprints. mouse ES Peg3-LacZ reporter, beta-gal luminescence, 40 h. actives 0.02% (n = 110,000). Potency, µM (highest dose often 60.7 µM), hits mostly activators
#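 Each well holds 300 Peg3LacZ-Neo (maternal) female ES cells incubated 40 h at 37C, 5% CO2. LacZ is measured by BetaGlo luminescence, with AC50 and maximum efficacy derived from dose-response curves.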
# p53ts 39C kill – qHTS Screen for Compounds that Selectively Target Cancer Cells with p53 Mutations: Cytotoxicity of p53ts Cells at the Nonpermissive Temperature; H1299-p53A138V viability at 39C, ATP luminescence, 24 h; Potency, µM (highest dose often 46.1 µM), most hits filed as cytotoxic; actives 1.5% (n = 130,000); AID 902, 2007; note: nearly all actives have a fitted effect of over 55% in size
# Luciferase inh – qHTS Assay for Inhibitors of Firefly Luciferase; Luciferin 4-monooxygenase (Photinus pyralis), P08659; purified firefly luciferase, luminescence, 8 min; Potency, µM (titrated, usually from 57.1 µM), usual class: inhibitors; actives 2.2% (n = 72,000); note: nearly all actives have a fitted effect of over 40% in size
#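 Compounds were tested as concentration series (qHTS) against purified P. pyralis luciferase with luciferin and 10 uM ATP in 50 mM imidazole pH 7.2, 50 mM KCl, 7 mM MgCl2, 0.01% Tween 20, 0.05% BSA. Luminescence was read after 8 min at ambient temperature.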
# Tau fil binding – qHTS Assay for Tau Filament Binding; Microtubule-associated protein tau (Homo sapiens), P10636; recombinant tau filaments, thioflavin S fluorescence, 15 h; filaments grown with octadecylsulfate alongside compound; Potency, µM (titrated, usually from 57.1 µM); actives 2% (n = 71,000);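 note: actives lower thioflavin S fluorescence by blocking filaments or displacing dye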
# Target sequence (P10636 whole entry, looked up): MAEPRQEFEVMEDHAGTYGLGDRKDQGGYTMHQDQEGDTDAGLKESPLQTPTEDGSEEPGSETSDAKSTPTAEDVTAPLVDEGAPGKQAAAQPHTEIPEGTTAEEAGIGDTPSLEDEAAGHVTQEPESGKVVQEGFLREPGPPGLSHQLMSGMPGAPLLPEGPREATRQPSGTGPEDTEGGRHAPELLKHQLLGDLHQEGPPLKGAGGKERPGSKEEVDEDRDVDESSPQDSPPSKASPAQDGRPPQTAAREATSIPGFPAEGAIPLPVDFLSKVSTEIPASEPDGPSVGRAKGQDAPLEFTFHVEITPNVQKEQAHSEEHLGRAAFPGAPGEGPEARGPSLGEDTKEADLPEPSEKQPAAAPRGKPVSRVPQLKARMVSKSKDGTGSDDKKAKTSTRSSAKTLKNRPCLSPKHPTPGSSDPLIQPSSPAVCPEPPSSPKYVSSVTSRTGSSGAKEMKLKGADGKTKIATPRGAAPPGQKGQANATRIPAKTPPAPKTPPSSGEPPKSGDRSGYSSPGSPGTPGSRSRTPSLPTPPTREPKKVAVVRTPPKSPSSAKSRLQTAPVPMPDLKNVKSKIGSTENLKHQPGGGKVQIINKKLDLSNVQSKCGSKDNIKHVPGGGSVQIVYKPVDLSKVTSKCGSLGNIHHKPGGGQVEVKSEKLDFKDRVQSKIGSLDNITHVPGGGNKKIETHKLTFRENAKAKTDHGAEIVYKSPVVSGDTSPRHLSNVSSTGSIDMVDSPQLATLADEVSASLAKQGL
#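 Quantitative HTS: thioflavine S signal from ODS-induced tau filaments, excited at 450 nm, emission 510 nm. Conditions: 1 uM tau, 30 uM ODS, 15 h at 37 C, pH 7.4.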
# Numbers stand for hits; - = inactive; ? = inconclusive; . = no result given; ! = not confirmed by another sample; [ ] = remark or other dose. Calls come from the whole dose curve; as a rule, active = well fitted curve in the direction sought with a large enough effect; inconclusive = small, poorly fitted or top-dose-only effect, or another doubt; inactive = no such curve, though single readings can be large; an effect the other way counts as inactive or inconclusive.
SMILES,p53ts 32C kill,Peg3 imprint,p53ts 39C kill,Luciferase inh,Tau fil binding
O=C1c2ccncc2C(=O)N1CO,-,-,-,-,-
COC(=O)c1ccc2c(=O)n(CCCCCC(=O)N3CCN(c4cc(C)ccc4C)CC3)c(=O)[nH]c2c1,15.8µM,-[10.9 µM],6.31µM,.,.
COc1cccc(C(=O)N2c3ncnn3C3(CCCCC3)[C@@H]3CCCC[C@@H]32)c1,-,-[10.9 µM],-,.,.
Cc1cc(C)n(-c2ccc(C(=O)OCC(=O)NCc3ccco3)cc2)n1,-,-,-,-,-
COc1ccccc1N1CCN(c2ccc(-c3ccccc3)nn2)CC1,3.2µM,.,2µM,0.63µM,?
Cc1ccc2nc(-c3ccccn3)oc2c1,3.16µM,-,5.01µM,7.94µM,-
O=C(COc1ccccc1Cl)Nc1ccc(-c2nc3ccccc3s2)cc1,-,-[10.9 µM],?,.,.
Cc1ccc(OCC(=O)Nc2cccc(O)c2)cc1C,-,-,-,16µM,-
N#CC1=C(N)N(c2ccccc2)C2=C(C(=O)CCC2)C1c1cccs1 (configuration not stated),-,-,-,-,20µM
OC(CNCc1ccco1)COc1ccccc1 (configuration not stated),-,-,-,-,-
COc1ccc(-c2noc(-c3ccccc3Cl)n2)cc1OC,-,-,?,16µM,-
COC(=O)C1=C(C)NC(C)=C(C(=O)OCCNCc2ccccc2)C1c1cccc([N+](=O)[O-])c1 (configuration not stated),.,-,.,.,.
COc1ccc2nc(NCCO)[nH]c2c1,-,-,-,-,-
N=C1C=CC=C2C1=NC1(CCCCC1)N2O,-,-,-,-,15.8µM
CC1Cn2c(C(=O)NCc3cccc(Br)c3)cc3cccc(c32)S1 (configuration not stated),-,-[10.9 µM],-,.,.
CCOc1ccccc1N1Cc2cc(C)c(C)cc2C1,-,-,-,-,7.9µM
Cc1nnc(NC(=O)C2COc3ccccc3O2)s1 (configuration not stated),-,-,-,-,-
Cc1ccc(C(=O)C2CCN(CC(=O)Nc3ccc(N(C)C)cc3)CC2)cc1,-,-,-,-,20µM
Cc1cc([C@](C)(N)C(=O)O)ccc1P(=O)(O)O,-,-,-,25.1µM,-
COc1ccccc1Nc1nn2c(=O)c3ccc(C(=O)NCc4ccc(F)cc4)cc3nc2s1,3.2µM,-[10.9 µM],3.2µM,.,.
Cc1[nH]n(-c2ccccc2)c(=O)c1/C=N\NC(=O)C1COc2ccccc2O1 (configuration not stated),.,.,14.1µM,.,.
Cc1ccc2nc(-c3cccnc3)oc2c1,?,-,?,25.1µM,-
CCN1CCN(c2ncnc3c2cnn3-c2ccc(C)c(Cl)c2)CC1,-,-[10.9 µM],-,.,.
CSc1n[nH]c(NCc2ccc(Cl)cc2)n1,-,.,-,.,.
COc1ccc(Cn2c3nc4ccccc4nc3c3c(=O)n(Cc4ccco4)c(C)nc32)cc1,-,-,-,-,?
SMILES,p53ts 32C kill,Peg3 imprint,p53ts 39C kill,Luciferase inh,Tau fil binding
CCN1C(=O)c2cccc3c(S(=O)(=O)Nc4ccc(O)c(C(=O)O)c4)ccc1c23,-,-[10.9 µM],-,.,.
Cc1ccc2c(c1)C(=O)[C@@]1(O)CCN(c3ccccc3)C1=N2,-,-,-,12.6µM,25.1µM
O=C(O)c1ccc(NS(=O)(=O)/C=C/c2ccccc2)cc1O,-,-,-,-,-
CCn1c2ccccc2c2cc(NC(=O)N3CCOCC3)ccc21,-,-,-,-,-
C[C@H]1COC(=O)[C@H]2CCCN2C(=O)[C@@H](C)COC(=O)[C@H]2CCCN2C1=O,-[9.22 µM],.,-[9.22 µM],-[11.4 µM],.
CCOC(=O)c1sc2nc3c(cc2c1N)COC(C)(C)C3,-,-,-,20µM,-
O=C(Nc1ccc2oc(-c3cc(Br)ccc3Cl)nc2c1)c1ccc2ccccc2c1,?,-[10.9 µM],13µM,.,.
CCCCN(CC)CCCNC(=O)c1ccc2c(c1)N(Cc1ccc(C)cc1)C(=O)c1ccccc1S2,?,-[10.9 µM],13µM,.,.
Cc1ccc(-n2ncc3c(NC4CCCCCC4)ncnc32)cc1Cl,-,-[10.9 µM],?,.,.
O=C(Cn1cnc2ccccc2c1=O)NCC(=O)N1CCN(c2ccccn2)CC1,-,-,-,-,-
CN1CCc2c(sc3c2c(=O)n(-c2ccccc2)c2nnc(SCc4ccccc4F)n32)C1,-,-,-,-,13µM
Cc1ccc(N=Nc2c(O)c(S(=O)(=O)O)cc3cc(S(=O)(=O)O)ccc23)c(C)c1,-[9.22 µM],-[10.9 µM],-[9.22 µM],-[11.4 µM],-[11.4 µM]
Cc1ccc(NC(=O)CSc2nnc(NC(=O)NC3CCCCC3)s2)cc1,-,-[10.9 µM],?,.,.
CCN(CC)c1ccc(-c2nc3cnccc3n2C)cc1,?,-,?,10µM,-
CCCCN(CCCNC(=O)c1cc(Nc2ccc(OC)cc2)nc2ccccc12)Cc1ccccc1,-,-[10.9 µM],-,.,.
CC1=CC(=O)c2ccccc2C1=O,25.1µM,-,?,-,?
CCCCCCOC(=O)C(C#N)c1nc2ccccc2nc1N1CCOCC1 (configuration not stated),-,-,-,-,2.51µM
CCOc1ccccc1N1CCN(Cc2cccc(OC)c2OC)CC1,-,.,-,.,.
COc1cc(OC)c(C(=O)NCc2nc(-c3ccccc3)no2)cc1OC,-,-[10.9 µM],-,.,.
Clc1ccc(CN2CCCN(Cc3ccc(Cl)cc3)C2c2cc3ccccc3c3ccccc23)cc1,-[9.22 µM],-[10.9 µM],-[9.22 µM],-[11.4 µM],-[11.4 µM]
O=c1ccsn1Cc1ccccc1,-,-,-,20µM,-
Cn1c(=O)c(-c2cc(F)cc(F)c2)nc2cnc(Nc3ccccc3)nc21,-,-,-,-[11.4 µM],6.31µM
CCN1C(=O)c2cccc3c(S(=O)(=O)Nc4ccccc4OC)ccc1c23,-,-,-,-,20µM
Cc1cccc(C)c1-n1ncc(C(=O)NCCN2CCN(C)CC2)c1C1CCN(C(=O)OC(C)(C)C)CC1,-,-[10.9 µM],-,.,.
Cc1cc(C)c(S(=O)(=O)NCCc2csc3nc(-c4ccc(Cl)cc4)nn23)c(C)c1,-,-[10.9 µM],-,.,.
SMILES,p53ts 32C kill,Peg3 imprint,p53ts 39C kill,Luciferase inh,Tau fil binding
COCn1c(-c2ccc(OC)c(OC)c2)nc2ccccc21,?,-,?,16µM,-[11.4 µM]
O=C(Nc1cccc(C(F)(F)F)c1)c1cc(-c2ccc3c(c2)OCCO3)on1,?,-[10.9 µM],?,.,.
CCC(=O)Nc1cccc(-c2nnc(SCC(=O)NCc3ccco3)n2C)c1,.,.,.,-,.
CN1[C@@H]2CC(OC(=O)[C@H](CO)c3ccccc3)C[C@@H]1[C@H]1O[C@H]12 (some centres not stated),.,-,.,-,?
Cc1ccc(SC/C(O)=C(\C#N)c2nc3ccccc3s2)cc1,?,-,-,-,-
CCOC(=O)c1cnc2c(C#N)c(C)nn2c1-c1ccccc1,-,-,-,-,16µM
Cc1cccc(CNc2nc(-c3ccccc3CN(C)C)nc3ccccc23)c1,-,-,-,-[2.29 µM],-
CN1CCc2cccc3c2[C@@H]1Cc1ccc(O)c(O)c1-3,31.6µM!,-,10µM!,-[11.4 µM],?
COc1ccc(N2CSC3=C(C#N)C(c4cc(OC)ccc4OC)CC(=O)N3C2)c(OC)c1 (configuration not stated),-,-,-,-,25µM
COc1cccc(NC(=O)CSc2nnc(NC(=O)NC3CCCCC3)s2)c1,11µM,?,13µM,.,.
CCOc1ccc(CNC(=O)c2ccc(NC(=O)c3nsc4ccccc34)cc2)cc1,-,-[10.9 µM],-,.,.

# Screening data as filed in PubChem BioAssay.
